Assay outcomes deposited in PubChem by National Center for Advancing Translational Sciences (NCATS).
Pf growth 48h: P. falciparum growth inhibition at 48 hours (one generation); P. falciparum luciferase growth in erythrocytes, 48 h; Potency, µM (series often up to 28.7 µM), for inactives: at the highest dose activity change, negative = inhibition, actives largely listed as inhibitors; actives 5.9% (n = 310,000); AID 504832; note: % is set by controls: 0 for no effect and ±100 for the full control effect
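Here the parasites carry a stable luciferase gene and grow inside erythrocytes in Albumax-based RPMI medium with compound for one erythrocytic cycle. Activity is scored as loss of luminescent signal.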
NS1 function inh: blocks influenza NS1 protein function | actives 0.4% (n = 270,000) | Potency, µM (series often up to 46.1 µM), for the others: top-dose activity, positive = more growth; calls by dose curve; note: actives are rising curves; nearly all actives have a fitted effect of over 50% in size
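Read-out: OD600 growth recovery of NS1-expressing budding yeast. Cells grown overnight at 30C in -URA glucose medium, washed, resuspended and diluted 1:100 in 2% galactose assay medium, pH 6.0. Same strain lacking NS1 served as positive control.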
AMA1-RON2 inh: AMA1-RON2 (P. falciparum) interaction inhibition; actives 0.2% (n = 360,000); AlphaScreen AMA1-biotinylated RON2 peptide binding; AID 720542; Potency, µM (top dose mostly 58.2 µM), for the others: top-dose activity change, negative = inhibition, actives largely listed as inhibitors;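 note: 0% = vehicle wells and -100% = peptide control; nearly all actives have a fitted effect of over 45% in size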
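AMA1 (3D7) with his tag at 25 nM final met compounds first, then biotinylated RON2 peptide at 25 nM; detection used donor plus acceptor beads, 10 µg/mL apiece, read by AlphaScreen after 30 min at room temperature.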
SARS PLP yeast: SARS-CoV PLP inhibition in yeast; actives 0.19% (n = 330,000); S. cerevisiae expressing SARS-CoV PLpro, growth rescue; Potency, µM (doses to about 32.9 µM), inactives show at the top dose activity, positive = growth rescue, hits mostly activators; AID 485353; calls by dose curve; note: 0% is about no effect; nearly all actives have a fitted effect of over 55% in size
HCV inhibitor: inhibitors of hepatitis C virus infection; AID 651820; Huh7.5.1 HCVcc-Cre infection, luciferase reporter, 44 h; Potency, µM (series often up to 41.8 µM), for inactives: at the highest dose activity change, negative = inhibition, usual class: inhibitors; actives 3.4% (n = 340,000); note: % is set by controls: 0 for no effect and ±100 for the full control effect
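Infectious HCV cell culture screen: compound-treated cells (1,000/well, pre-plated 4 h) are infected with HCVcc-Cre at roughly 0.5 moi and grown 44 h. Infection is quantified by luciferase signal after 15 min substrate incubation at room temperature.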
Pf growth 96h: inhibits malaria parasite growth, 96 h | P. falciparum luciferase reporter growth, 96 h | Potency, µM (titrated, usually from 28.7 µM), inactives show at the top dose activity change, negative = inhibition, most hits filed as inhibitors | actives 6.9% (n = 320,000); note: % is set by controls: 0 for no effect and ±100 for the full control effect
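Luminescence readout: decreased luciferase signal marks inhibited growth of reporter-expressing P. falciparum in infected red cells (2% hematocrit, 0.05% parasitemia final), exposed to compound two generations (96 h, 37 C, 5% CO2).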
Numbers without * were called inactive; ? = inconclusive; . = no result shown; [ ] = another dose, or the depositor's remark. In the library only some 12% were active in any assay of this set; here they are far more common. Unless noted, calls come from the whole dose curve; as a rule, active = well fitted curve in the direction sought with a large enough effect; inconclusive = small, poorly fitted or top-dose-only effect, or another doubt; inactive = no such curve, though single readings can be large; an effect the other way counts as inactive or inconclusive. Potency is the fitted concentration of half-maximal effect.

SMILES | Pf growth 48h | NS1 function inh | AMA1-RON2 inh | SARS PLP yeast | HCV inhibitor | Pf growth 96h
C[C@]12CC[C@@H]3c4ccc(O)cc4CC[C@H]3[C@@H]1CC[C@@H]2O | -22% | -23% | 0% | -17% | -6%[8.37 µM] | ?
COc1ccc(NC(=O)CSc2nc(N)c(NC(=O)c3ccccc3F)c(=O)[nH]2)cc1 | 22% | 11% | -2% | 1% | . | 67%
CCOC(=O)c1nc(Nc2ccc(Nc3ccccc3)cc2)c2ccccc2n1 | ? | . | ? | -15% | 11µM* | ?
Cc1nc(/N=C(\N)NC(=O)N2c3ccccc3Sc3ccccc32)nc2ccccc12 | ? | 23% | -1% | -44% | ? | ?
O=C1CSC(c2cn(-c3ccccc3)nc2-c2ccc3c(c2)OCCO3)N1CCN1CCOCC1 (configuration not stated) | 8.3µM* | -17% | -2% | -3% | -17% | 2%
Cn1ccnc1SCC(=O)Nc1ccc(Cl)cn1 | 59% | . | 24% | 0% | 1% | 191%
Cc1cccc(-n2c(Cc3cc(=O)[nH]c(=O)[nH]3)nnc2SCC(=O)N2CCc3ccccc32)c1 | -14% | 11% | -5% | -10% | . | ?
O=C(CCC1COc2ccccc2O1)NCc1ccccc1 (configuration not stated) | . | -7% | 3% | 14% | -10% | 3.7µM*
Cc1ccc([N+](=O)[O-])cc1NC(=O)C1CCCC1 | 15% | -8% | 6% | -1% | ? | ?
CCc1cc(C(=O)NC(C)C2CCCO2)cs1 (configuration not stated) | 54% | 4% | -1% | ? | 8% | -19%
Cc1cccn2cc(-c3ccc(S(=O)(=O)N4CCOCC4)cc3)nc12 | -23% | -15% | -7% | 4% | -13% | -26%
COc1ccc(COC(=O)c2ccc(Br)c(S(=O)(=O)N3CCOCC3)c2)cc1F | 3.3µM* | . | -26% | -13% | ? | ?
COc1ccccc1CNCC(O)(c1ccc(F)cc1)c1ccc(F)cc1 | 3.7µM* | -1% | 4% | 5% | ? | 4.7µM*
COc1ccc(C)cc1S(=O)(=O)N1CCCC(C(=O)N2CCN(c3ccccc3F)CC2)C1 (configuration not stated) | 10µM* | -5% | -18% | -4% | ? | ?
Cn1c(=O)cc(C(=O)N/N=C/c2ccc(F)cc2)[nH]c1=O | 9% | 5% | 103% | 2% | 13% | 23%
Cc1ccc2nc3sc(C(=O)Nc4c(C)[nH]c(=O)[nH]c4=O)c(N)c3cc2c1 | 35% | 5% | 26% | 6% | 4% | 8.3µM*
COC(=O)c1c(C)c2c(C)cc3ccccn3c-2c1C(=O)OC | 8% | -2% | -25% | 6% | 10µM* | .
O=C(NCc1ccccc1)c1ccc2nc(-c3ccco3)c(-c3ccco3)nc2c1 | . | 30% | -20% | 5% | -8% | 12µM*
Cc1ccc(-c2nnc(SCC(=O)N(CC(C)C)c3c(N)n(Cc4ccccc4)c(=O)[nH]c3=O)n2N)cc1 | ? | 2% | -7% | 2% | . | 0%
COCCCn1c(=O)c2sccc2n(Cc2cccc(C)c2)c1=O | ? | 31% | 1% | 4% | 10% | ?
C/C(=N\NC(=O)C1COc2ccccc2O1)c1ccc(C)o1 (configuration not stated) | . | -2% | 65% | 2% | 3% | -28%
O=[N+]([O-])c1ccc(OCC(O)CN(C2CCCCC2)C2CCCCC2)cc1 (configuration not stated) | ? | -18% | -3% | 4% | -4% | ?
O=C(CCCOC(=O)c1ccc(O)cc1O)c1ccc(Br)cc1 | 32% | . | -17% | -2% | 1% | 5%
Cc1ccc(-n2c(C)cc(/C=N/NC(=O)c3ccncc3)c2C)cc1C | 10µM* | -4% | 14% | -2% | -25% | -2%
CCOc1cc(S(=O)(=O)N2CCC(Cc3ccccc3)CC2)c(OCC)cc1-n1cnnn1 | 13µM* | 23% | -1% | -3% | ? | ?
SMILES | Pf growth 48h | NS1 function inh | AMA1-RON2 inh | SARS PLP yeast | HCV inhibitor | Pf growth 96h
CC1=CC(C)(C)[N+](C)(C)c2ccccc21 | ? | -1% | 1% | 1% | 7% | 139%
CCN(CCNCC(O)COCc1ccc(Cl)cc1)c1cccc(C)c1 (configuration not stated) | 8.3µM* | . | ? | -8% | 16µM* | ?
CCN1C(=O)CC(NCc2ccc(S(N)(=O)=O)cc2)C1=O (configuration not stated) | 10% | 0% | -6% | 0% | 18% | 0%
CC1CCCN(Cc2c(O)ccc3c2O/C(=C\c2ccco2)C3=O)C1 (configuration not stated) | 2.3µM* | -4% | -27% | 11% | 34% | 3.3µM*
CC(C)(C)N1C(=O)c2ccc(C(=O)Nc3cc(C(=O)O)cc(C(=O)O)c3)cc2C1=O | 0% | 16% | -3% | 2% | 5% | -3%
O=C1C=C(Nc2ccccc2O)c2ccccc2C1=O | 10µM* | -80% | -26% | -22% | ? | 9.3µM*
O=C(O)Cc1ccc(N=Nc2c(O)c(C(=O)O)cc3ccccc23)cc1 | 28% | 16% | ? | -1% | -18% | ?
COc1ccc(CCNC(=O)c2ccc(CS(=O)(=O)c3ccc(Cl)cc3)o2)cc1OC | -48% | 10% | 5% | 2% | 13µM* | 10µM*
CC(C)(C)c1ccc(OCC(=O)N(Cc2cccs2)C2CCS(=O)(=O)C2)cc1 (configuration not stated) | ? | -16% | -6% | -2% | -3% | ?
CN1CCC(N(C)CC(C)(C)NS(=O)(=O)c2ccccc2)CC1 | 11% | 1% | 1% | 1% | 4% | 11%
C=CCn1c[n+](CC(=O)c2ccc(Br)s2)c2ccccc21 | ? | 4% | -13% | 0% | -4% | 36%
COC(=O)C[C@](O)(CCCC(C)(C)O)C(=O)O[C@@H]1C(OC)=C[C@]23CCCN2CCc2cc4c(cc2[C@H]13)OCO4 | 0.0095µM* | . | . | . | . | 0.0067µM*
CCC(C)Sc1ccc([C@@H]2[C@@H]3C(=O)N(CC)C(=O)[C@@H]3[C@]3(C(=O)OC)CCCCN23)cc1 (some centres not stated) | . | . | 1% | 2% | -9% | .
COc1cc(/C=C/C(=O)OCC(=O)c2ccc(OC(F)F)cc2)ccc1O | . | . | -6% | -38% | 10µM* | .
Cc1ccc(NC(=O)CN(C)S(=O)(=O)c2ccc3c(c2)n(C)c(=O)c(=O)n3C)cc1 | ? | 3% | 0% | 0% | -2% | 12µM*
Cc1ccc2oc(=O)c3cc(C(=O)NCCCN4CCc5ccccc5C4)sc3c2c1 | -17% | -3% | -9% | -4% | -20% | 12µM*
Cc1ccc(OC(C)C(=O)Nc2ccccc2C(=O)NCc2cccnc2)cc1C (configuration not stated) | ? | -13% | 6% | 5% | . | 1%
CC(=O)Nc1ccc(-n2c(C)nc(=O)c(-c3ccccc3)c2C)cc1 | -12% | 3% | -7% | -1% | 0% | 5.2µM*
C[n+]1ccn(CC(=O)c2cccs2)c1 | -17% | 5% | 3% | 4% | 14% | ?
CCC(C)Nc1ccc(NC(C)CC)cc1 (configuration not stated) | 1µM* | . | ? | 3% | 22µM* | 1.2µM*
